One test has as its system RARa homodimer (NR concentration 270 nM). As to the kind of experiment: PBM binding z-score (relative to random genomic background probes); higher = stronger binding; sequences stand for … in GC…GCGATTGACAGCGTAGAATGAAGG
Summed up: (§1)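 Binding buffer was PBS pH 7.4 with 2% milk, 0.02% Triton X-100, 1 mM DTT, 0.2 mg/mL BSA and 0.4 mg/ml salmon testes DNA. In it, ligand-free nuclear receptor dimers were incubated 1 h on custom Agilent 4×180K protein-binding microarrays carrying double-stranded probes. Antibodies against each partner (one per run) detected binding, and z-scores were calculated against random background probes after regression normalization of scanned fluorescence.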
In turn, AGTCAAAGTTCATCCAGGTAACGTAAGATATGCT returned a PBM binding z-score of 1.34.
In turn, CTCGAAAGGTCGGTTGAGGTGAGTAGACGGATAA registered a PBM binding z-score of -0.0972.
The same measure, in the same setting: for CCTTACGGGTCACGAGGTTATAGGACGACGAGCG the value was 1.17; for ATCGAAAGGTCGACGAGGTGACTATACACCGTTT, 0.449; for AGAATGAGGTTACGAAAGATCAGGGAAACGCTTG, -0.313.
The same measure, in the same setting: for TCTGCTAGGTTAACGATGGTCAGCTAATCTGCTA the value was -0.99; for ATCGAAAGGTCGACGAGGTGAGTATTCACCGTTT, -0.0728; for ATATGTAGGTAAGCTGGGGTCATTCAGACTAGGC, 0.719.
Same read-out and setting: under CATACAGGGTCAGCTAGCCCAGAGTAGGGACGGC stands 0.642.
Sequence ATCGAAAGATCGAGGTGAGTATAGAGAAAGGGAA returned a PBM binding z-score of -0.0593.
The same measure, in the same setting: under TCTATTAGTTAAAGGGCAACCGACGAGTCCGTTT stands 1.13; under CCTATTATTTGACCATAAGGGCAACCGAAGCTCG, 4.4; under AATACACGGTCATCGTAGGCCAGAGTACGCACAG, 0.727.
CGTCCAAGGGCAAAGGTCAGTGAAGAGATGACGG came in with a PBM binding z-score of 0.911.
On the same count and under the same terms, under CCTTACGGGTCACAAGGTTATAGCACGACGAGCG stands 1.2; under GCGACTGGGGCATCAGCAGGTTCCCATAACTTAA, -0.565; under AGAACGAGGGCACGCTGAGTTTATAGCAGAGTAG, -0.418.
Still for that read-out and setting: for GATACAGGGTCAAGGCCAGATTACGCGTATTGAT the value was 1.59; for ATACCAAGGTGAACGTGAGGTCGTTGATACTAAC, 0.99.
Sequence CCTGCTAGGTCTTGGTCAGCTAATCTACAGTATG displayed a PBM binding z-score of -1.02.
Same read-out and setting: under GCTTGTAGATCAAGGTTACGAAAGACTAAGCTAA stands 0.273.
Same read-out and setting: for CCTGCTAGGTCATGGTCAGCTACTCTACAGTATG the value was -0.0662; for TCGAGTAGGTTACCAATGGGGCAGTCAGCTTTCT, -1.21; for GGAACGAGGGAAAAGTTGATAGCATCTGTCGACG, -0.0387.
On the same count and under the same terms, for ATATGTAGGTTATCGGGTCATTCCGTTTGCGCAT the value was 0.962.
With AGAATGAGGTTCCCAAAGATCAGGGAAACGCTTG, the PBM binding z-score is -0.181.
On the same count and under the same terms, under CCTACTGGGCCAAGGTCATTGATCAGTCAAAGCA stands -0.4.
For the sequence ATCTCTAGGTAAAAAGTTCAGTGAAAGAGAGGAC, the PBM binding z-score turned out to be 1.65.
With CCTTACGGGTCACTCCAGATTATAGCATCGGAGT, the PBM binding z-score stood at 0.564.
Still for that read-out and setting: for AGTCAAAGTTCATCTAGGCAACGTAAGATATGCT the value was 0.925; for TAGCCTAGGTCAGTCAGGGGCCAGTATAGAAAGC, -0.63; for CCGACTGGGGCAGAAAGGTTACCACACCATCCGG, 0.0999.
Still for that read-out and setting: under ATATGTAGGTTACATCTGGGTCATTCAGGCTATG stands 0.399; under TCAGACAGATGAAGGTAACTCAGGTACGCAGTCG, 0.265.
For CTCGAAAGGTCGGTTAAGGTGAGTATACGGATAA, the PBM binding z-score was found to be 0.996.
On the same count and under the same terms, for TCGAGTAGGTTAGGGGCATTCTGAATGGCGTCGA the value was -0.415; for GATACAGGGTCAAGGCCGGAGTACGCGTATTGAT, 0.567.
On to GCTGCTAGGTCAACTGATGGTCAGTTAAAGCTCG, for which the PBM binding z-score was -0.0466.
ACTAGCAGGCCAAGTTTGGGCCACTCAAACAAAG displayed a PBM binding z-score of -1.32.

The next test relates to RARb:RXRa (NR concentration 270 nM, RXRa partner concentration 90 nM). The test is described as above. Summed up: as §1
For the sequence AGTCAAAGTTCATCCAGGTAACGTAAGATATGCT, the PBM binding z-score was found to be 4.83.
Still for that read-out and setting: for CTCGAAAGGTCGGTTGAGGTGAGTAGACGGATAA the value was 3.11.
On the same count and under the same terms, under CCTTACGGGTCACGAGGTTATAGGACGACGAGCG stands 4.56.
ATCGAAAGGTCGACGAGGTGACTATACACCGTTT: the PBM binding z-score was 4.01.
Same read-out and setting: under AGAATGAGGTTACGAAAGATCAGGGAAACGCTTG stands 2.21; under TCTGCTAGGTTAACGATGGTCAGCTAATCTGCTA, 1.15; under ATCGAAAGGTCGACGAGGTGAGTATTCACCGTTT, 3.91.
Same read-out and setting: under ATATGTAGGTAAGCTGGGGTCATTCAGACTAGGC stands 2.67; under CATACAGGGTCAGCTAGCCCAGAGTAGGGACGGC, 4.01.
The same measure, in the same setting: for ATCGAAAGATCGAGGTGAGTATAGAGAAAGGGAA the value was 0.194; for TCTATTAGTTAAAGGGCAACCGACGAGTCCGTTT, 2.47; for CCTATTATTTGACCATAAGGGCAACCGAAGCTCG, 1.64.
AATACACGGTCATCGTAGGCCAGAGTACGCACAG registered a PBM binding z-score of 2.83.
The same measure, in the same setting: for CGTCCAAGGGCAAAGGTCAGTGAAGAGATGACGG the value was 4.78.
As for CCTTACGGGTCACAAGGTTATAGCACGACGAGCG, the PBM binding z-score was 4.15.
The same measure, in the same setting: under GCGACTGGGGCATCAGCAGGTTCCCATAACTTAA stands 0.421; under AGAACGAGGGCACGCTGAGTTTATAGCAGAGTAG, 2.63; under GATACAGGGTCAAGGCCAGATTACGCGTATTGAT, 4.65.
Still for that read-out and setting: under ATACCAAGGTGAACGTGAGGTCGTTGATACTAAC stands 2.43; under CCTGCTAGGTCTTGGTCAGCTAATCTACAGTATG, 0.537.
Same read-out and setting: under GCTTGTAGATCAAGGTTACGAAAGACTAAGCTAA stands 0.947; under CCTGCTAGGTCATGGTCAGCTACTCTACAGTATG, 4.04; under TCGAGTAGGTTACCAATGGGGCAGTCAGCTTTCT, 0.908.
Take GGAACGAGGGAAAAGTTGATAGCATCTGTCGACG: the PBM binding z-score is -0.212.
On the same count and under the same terms, for ATATGTAGGTTATCGGGTCATTCCGTTTGCGCAT the value was 2.65; for AGAATGAGGTTCCCAAAGATCAGGGAAACGCTTG, -0.0949; for CCTACTGGGCCAAGGTCATTGATCAGTCAAAGCA, 3.27.
On the same count and under the same terms, for ATCTCTAGGTAAAAAGTTCAGTGAAAGAGAGGAC the value was 2.38.
Same read-out and setting: under CCTTACGGGTCACTCCAGATTATAGCATCGGAGT stands 3.75; under AGTCAAAGTTCATCTAGGCAACGTAAGATATGCT, 5.1.
As to TAGCCTAGGTCAGTCAGGGGCCAGTATAGAAAGC, the PBM binding z-score amounted to 3.21.
On the same count and under the same terms, for CCGACTGGGGCAGAAAGGTTACCACACCATCCGG the value was 1.92.
The same measure, in the same setting: under ATATGTAGGTTACATCTGGGTCATTCAGGCTATG stands 2.18; under TCAGACAGATGAAGGTAACTCAGGTACGCAGTCG, 0.227; under CTCGAAAGGTCGGTTAAGGTGAGTATACGGATAA, 3.22.
Regarding TCGAGTAGGTTAGGGGCATTCTGAATGGCGTCGA, the PBM binding z-score turned out to be 0.807.
In turn, GATACAGGGTCAAGGCCGGAGTACGCGTATTGAT came in with a PBM binding z-score of 4.55.
On the same count and under the same terms, under GCTGCTAGGTCAACTGATGGTCAGTTAAAGCTCG stands 4.15; under ACTAGCAGGCCAAGTTTGGGCCACTCAAACAAAG, 0.466.

The values are drawn from the supplement of paper PMC6555819.
